Screens: PubChem BioAssay, Sanford-Burnham Center for Chemical Genomics
PABP polyA inh: PABP poly(A) RNA binding inhibitors, primary screen, biochemical, fluorescence polarization, uHTS; Polyadenylate-binding protein 1 (Homo sapiens), P11940; inhibition, % at 35 µM; 290,000 compounds, 1% hits;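 also: calls also rest on retests at 20 µM and on dose response follow-up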
Target sequence (P11940 whole entry, looked up): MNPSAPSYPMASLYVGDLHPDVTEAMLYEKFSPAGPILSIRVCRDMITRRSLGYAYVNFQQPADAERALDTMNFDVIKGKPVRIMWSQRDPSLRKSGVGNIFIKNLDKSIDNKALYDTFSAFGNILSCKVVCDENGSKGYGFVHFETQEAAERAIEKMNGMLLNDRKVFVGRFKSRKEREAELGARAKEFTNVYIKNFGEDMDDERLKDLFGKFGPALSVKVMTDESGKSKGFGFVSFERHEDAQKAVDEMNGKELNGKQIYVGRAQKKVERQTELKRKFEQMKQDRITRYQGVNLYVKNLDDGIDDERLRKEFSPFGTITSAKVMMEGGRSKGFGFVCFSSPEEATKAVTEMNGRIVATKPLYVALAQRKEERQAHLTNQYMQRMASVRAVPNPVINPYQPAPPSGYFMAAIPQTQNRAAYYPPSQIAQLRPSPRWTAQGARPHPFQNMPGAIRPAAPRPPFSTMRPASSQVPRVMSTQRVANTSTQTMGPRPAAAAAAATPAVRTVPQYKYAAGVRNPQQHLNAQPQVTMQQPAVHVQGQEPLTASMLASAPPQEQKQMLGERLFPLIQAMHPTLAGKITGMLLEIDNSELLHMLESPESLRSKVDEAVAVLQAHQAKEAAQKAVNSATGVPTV
CRFBP-R2 block: antagonists of CRF-BP/CRF-R2 complex, primary screen, cell-based, HEK293, calcium dye fluorescence, uHTS | AID 588475, 2011 | inhibition, % at 11.8 µM | 350,000 compounds, 0.59% hits | CRF-induced calcium fluorescence;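 active = inhibition of the ligand-induced calcium signal above about 50% at the single tested concentration, limit read from the data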
PHOSPHO1 inh: PubChem AID 1565. Phosphoethanolamine/phosphocholine phosphatase (Homo sapiens), Q8TCT1. recombinant PHOSPHO1, absorbance phosphatase assay. inhibition, % at 13.3 µM. 290,000 compounds, 1.1% hits; in the data active = inhibition above about 60%
eIF4H inh: human eIF4H binding inhibitors, primary screen, translation initiation inhibitor project, biochemical, uHTS, fluorescence polarization. 290,000 compounds, 0.94% hits. inhibition, % at 35 µM. eIF4H fluorescence polarization binding assay. Eukaryotic translation initiation factor 4H (Homo sapiens), Q15056;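 also: calls also rest on retests at 20 µM and on dose response follow-up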
PABP1 MLLE inh: inhibitors of PABP1 MLLE–PAM2 peptide binding, primary screen, biochemical, fluorescence polarization, FITC-PAM2, GST-MLLE | inhibition, % at 20 µM | 360,000 compounds, 0.36% hits; in the data active = inhibition above about 35%, passing the limit was not always enough
Each line names hits and unclear results; the compound was inactive in the other large screens; ! = not active in a repeat. This is a sample that favours compounds with a hit; in the whole collection about 2.6% have one here. Unless noted, no rule for the calls is given here.

c1ccc(CN2COC3CCCCCC32)cc1 (centres undefined)	none (no result: PABP polyA inh, CRFBP-R2 block, PHOSPHO1 inh, eIF4H inh)
CC(=Nc1ccc(F)cc1)c1c(O)n(C)c(=O)[nH]c1=O	none
COC(=O)C1=C(c2ccc(OC(F)(F)F)cc2)C[C@@H]2CC[C@H]1N2C(=O)NCc1cccc2ccccc12	none (no result: PABP polyA inh, PHOSPHO1 inh, eIF4H inh)
Cc1cccc(NC(=O)[C@@H](NC(=O)N2C[C@H]3C[C@@H](C2)c2cccc(=O)n2C3)C(C)C)c1	none
CNC1(c2ccc(F)cc2)CCCCC1	CRFBP-R2 block 88 (no result: PABP polyA inh, PHOSPHO1 inh, eIF4H inh)
O=C1CC(=O)N(c2cccc(Br)c2)C(=O)N1	PABP polyA inh 41
Cc1ncc([N+](=O)[O-])n1CCOC(N)=O	CRFBP-R2 block 67
O=c1cccc2n1CC1CNCC2C1 (centres undefined)	none
Cc1ccccc1-n1c(O)c(C(c2ccncc2)c2c(O)n(-c3ccccc3C)c(=O)[nH]c2=O)c(=O)[nH]c1=O	none
CN(c1ccccc1)P(=O)(N1CC1)N1CC1	CRFBP-R2 block 54 (no result: PABP polyA inh, PHOSPHO1 inh, eIF4H inh)
C=C1C(O)(c2ccccc2)C2CC[N+]1(C)CC2 (centres undefined)	PABP polyA inh 57
CN(C)c1ccc(/C=C2/C(=O)NC(=O)N(Cc3ccco3)C2=O)cc1	eIF4H inh inconclusive
CCC(=NCc1ccco1)c1c(O)n(-c2ccc(Cl)cc2)c(=O)[nH]c1=O	none
N[C@@H](Cn1oc(=O)[nH]c1=O)C(=O)O	none (no result: PABP polyA inh, PHOSPHO1 inh, eIF4H inh)
CN(C)[C@@H]1C(=O)C(C(N)=O)=C(O)[C@@]2(O)C(=O)C3=C(O)c4c(O)cccc4[C@@](C)(O)C3C[C@@H]12 (some centres undefined)	none (no result: PABP polyA inh, PHOSPHO1 inh, eIF4H inh)
COC(=O)C(Cc1ccc(N(CCCl)CCCl)cc1)N=Cc1ccccc1O (centres undefined)	CRFBP-R2 block 67
CC(=O)Nc1ccc(OC(=O)N(C)c2ccccc2)cc1	eIF4H inh active
O=C1/C(=C\c2cc3c(cc2Br)OCO3)N2CCC1CC2	PABP polyA inh 5.0, eIF4H inh 70
C=CCN1C(=O)NC(=O)/C(=C/c2cnc(SC)nc2)C1=O	none
NC(=S)c1cn(C2OC(CO)C(O)C2O)c2ncnc(N)c12 (centres undefined)	PABP1 MLLE inh 43
O=C1NC(=S)N(Cc2ccco2)C(=O)/C1=C\c1cccs1	PHOSPHO1 inh 77 (no result: CRFBP-R2 block, PABP1 MLLE inh)
COc1ccc(CC2C(=O)N(C)C(=O)N(C)C2=O)c(OC)c1	PABP1 MLLE inh 42
O=P(Oc1ccccc1)(N1CCOCC1)N1CCOCC1	none (no result: PABP polyA inh, PHOSPHO1 inh, eIF4H inh)
CN(C)[C@@H]1C(=O)C(C(N)=O)=C(O)[C@@]2(O)C(=O)C3=C(O)c4c(O)cccc4[C@@](C)(O)[C@H]3[C@H](O)[C@@H]12	PABP polyA inh 1.5, eIF4H inh 87
CN(CCc1ccccc1)Cc1c[nH]c2ccccc12	none
COc1ccc(/C=C2/C(=O)NC(=O)N(C3CCCCC3)C2=O)cc1CSc1ccccn1	none (no result: CRFBP-R2 block, PABP1 MLLE inh)
COc1cccc(N2C(=O)NC(=O)/C(=C/c3ccc([N+](=O)[O-])s3)C2=O)c1	PABP polyA inh 33
O=C1CC(=O)N(c2cccc(C(F)(F)F)c2)C(=O)N1	none
COc1ccc(C=C2C(=O)N(C)C(=O)N(C)C2=O)cc1CSc1ccccn1	PABP polyA inh 67, eIF4H inh inconclusive
CCN(CC)CCN=C(C)c1c(O)n(-c2ccccc2OC)c(=O)[nH]c1=O	CRFBP-R2 block 87
CCOc1ccc(-n2c(O)c(C=NCCN3CCNCC3)c(=O)[nH]c2=O)cc1	PABP polyA inh 60, eIF4H inh active
Oc1ccc(/C=N/NP(=S)(c2ccccc2)c2ccccc2)c(O)c1O	PHOSPHO1 inh 84 (no result: PABP polyA inh, eIF4H inh)
COC(=O)C12CCc3cc(OC)ccc3C1=CC(=O)C2 (centres undefined)	none (no result: PABP polyA inh, PHOSPHO1 inh, eIF4H inh)
Cc1cc(C(=O)Nc2ccc3c(c2)OCCO3)nn1C(C)(C)C	CRFBP-R2 block 82
C/C=C1\NC(=O)[C@H](C)NC(=O)[C@@H](NC(=O)[C@H](Cc2ccc(O)cc2)NC(=O)[C@@H](NC(=O)/C(C)=C/C)C(C)C)[C@@H](C)OC(=O)[C@H](CCCc2ccc(O)cc2)NC(=O)[C@@H](CCC(=O)O)NC1=O	none (no result: PABP polyA inh, CRFBP-R2 block, PHOSPHO1 inh, eIF4H inh)
C=CCN1C(=O)/C(=C/c2cccs2)C(=O)NC1=S	PABP polyA inh 15
OC1(c2ccc(F)cc2)CCNC1 (centres undefined)	none
Cc1cccc(OCCn2cccc2/C=C2/C(=O)NC(=O)N(Cc3ccco3)C2=O)c1	PABP polyA inh 45, eIF4H inh 53
O=C1NC(=O)N(CCc2ccc(F)cc2)C(=O)/C1=C/c1cccs1	none
N/C(=N\[N+](=O)[O-])N1CCN(C(=O)c2ccccn2)CC1	none
Nc1cc2nc3ccccc3nc2cc1N	PABP polyA inh 81, PHOSPHO1 inh 60, eIF4H inh 91
c1ccc(P(c2ccccn2)c2ccccn2)cc1	PABP1 MLLE inh 44
O=C1NC(=S)NC(=O)C1=Cc1ccc2c(c1)CCN2CCCCl	PABP polyA inh 40, eIF4H inh 68
Nc1c2c(nc3ccccc13)CCN(Cc1ccccc1)C2	PABP polyA inh inconclusive, eIF4H inh inconclusive
Cc1cc(C(=O)Nc2ccccc2)nn1C(C)(C)C	none
CCOC(=O)C(NC(=O)C(Cc1ccc(N(CCCl)CCCl)cc1)NC(C)=O)C(C)C (centres undefined)	none
COc1ccccc1N1C(=O)NC(=O)/C(=C/c2ccc([N+](=O)[O-])s2)C1=O	PABP polyA inh 32, eIF4H inh 51 (no result: PABP1 MLLE inh)
CCOC(=O)/C(CCCN(CC)CC)=N\O	PABP polyA inh 56, PHOSPHO1 inh 95
NCCc1cc(O)c(O)cc1O	PABP1 MLLE inh 47! (no result: PABP polyA inh, PHOSPHO1 inh, eIF4H inh)
CN1C2CCC1C(C(=O)O)C(O)C2 (centres undefined)	none (no result: PABP polyA inh, PHOSPHO1 inh, eIF4H inh)
O=C1C(Cl)=CC(=Nc2ccc(O)cc2)C=C1Cl	PABP1 MLLE inh 46 (no result: PABP polyA inh, PHOSPHO1 inh, eIF4H inh)
C=CCN1C(=O)NC(=O)/C(=C/c2cc3c4c(c2)CCCN4CCC3)C1=O	eIF4H inh 77
CCCCCCC(=O)c1c(O)n(-c2ccccc2OC)c(=O)[nH]c1=O (tested in a mixture with another compound)	none
CC(C)[N+](C)(CCC(C(N)=O)(c1ccccc1)c1ccccc1)C(C)C	eIF4H inh 12
O=[As](O)(O)c1ccc(N=Nc2ccc(O)cc2)cc1	none
O=C1NC(=O)N(Cc2ccco2)C(=O)/C1=C\c1cccn1CCOc1ccc(Cl)cc1	eIF4H inh inconclusive
O=C1NC(=O)N(Cc2ccco2)C(=O)/C1=C/c1ccc(-c2cccc([N+](=O)[O-])c2)o1	PABP polyA inh active, eIF4H inh 78
COc1ccc(N2C(=O)NC(=O)/C(=C\c3ccc([N+](=O)[O-])s3)C2=O)cc1	none
O=P(/C(=N/O)N1CCOCC1)(N1CCOCC1)N1CCOCC1	CRFBP-R2 block 55
C=CCn1c(O)c(/C=C2/C=CC=N2)c(=O)[nH]c1=O	PABP polyA inh 1.7, eIF4H inh 88
CC(C)(C)P(=O)(N1CCOCC1)N1CCOCC1	none
Cc1ccc(S(=O)(=O)N2CCN(C(=O)COC(=O)Cc3ccccc3)CC2)c(C)c1	none (no result: PABP polyA inh, PHOSPHO1 inh, eIF4H inh)
